This is an account of results in ChEMBL document CHEMBL4513216, “Probing the Open Global Health Chemical Diversity Library for Multistage-Active Starting Points for Next-Generation Antimalarials” (ACS Infect Dis, 2020).

Screen size: about 69,000 compounds; about 8,600 (12%) showed an effect of 50% or more. The entries come from a sample that favours strong results as a whole.

For this test, the system named is Plasmodium berghei. Put plainly: Screen against P. berghei liver stage (PbLuc), transformed with Luciferase, at 10uM. The note with it: tested at 10 uM. The test is classed as functional, HepG2.
For the compound `O=C1C(NS(=O)(=O)c2ccc(F)cc2)CCN1Cc1ccccc1` (stereo not given), the INHIBITION was 23.5%.
The result for `OC(CN1CCN(Cc2nc(C3CC3)no2)CC1)c1ccccc1` (stereo not given) reads -45.9%; that for `CCc1nc(CN(C)C(=O)C2CC(=O)N(c3cccc(O)c3)C2)no1` (stereo not given), 10.3%; that for `Cc1ccsc1C(=O)N1CCC2(CC1)C(=O)N(C)CCN2CC1CC1`, 4.08%.
In the case of `COc1cc(OC)cc(N2CCC(NC(=O)c3ccc[nH]3)CC2)c1`, the INHIBITION stood at 50.5%.
For `Cn1cc(N2CC3(CCN(Cc4cccs4)CC3)OCC2=O)cn1` the value was -34.9%.
For `CN(C)CCN1CCCC12CCN(C(=O)c1ccoc1)CC2` the value was -44.2%; for `CC(C)c1nnc2n1CCN(Cc1ccc3c(c1)OCO3)CC2`, 54.6%.
The result for `O=C1CC(NS(=O)(=O)NCc2ccccc2)CN1c1ccccc1Cl` (stereo not given) reads 55%; that for `CN(C)c1ccc(C(=O)N2CCN(Cc3cscn3)CC2)cn1`, -0.219%; that for `c1cnc(N2CCOCC3(CNCCO3)C2)nc1` (stereo not given), 22.2%.
`CCc1nc(CN2CCN(C(=O)N3CCCCC3)CC2)cs1`: the INHIBITION is -2.53%.
The result for `COc1ccccc1N1CCN(Cc2nccc(OC)c2OC)CC1=O` reads 40.7%.
For `CN(Cc1ccsc1)C(=O)c1ccc2c(c1)NC(=O)CO2` the value was 6.8%.
The result for `Cn1cc(CN2CCn3cc(Cn4cccn4)nc3C2)cn1` reads -6.23%.
As for `COCC1CN(C(=O)c2ccco2)Cc2cn(C)nc21` (stereo not given), the INHIBITION was -30.6%.
For `CCc1nccn1C1CCCN(C(=O)c2cnc3onc(C)c3c2)C1` (stereo not given) the value was 66.4%.
The result for `CS(=O)(=O)NC[C@H]1OC[C@@H]2CCN(Cc3ccc(F)cc3)C[C@@H]21` reads -16.2%; that for `CC(C)CS(=O)(=O)CC(=O)N1CCCC1c1noc(C2CC2)n1` (stereo not given), 29%.
The result for `CCn1cnnc1C1CCN(C(=O)c2ccc3c(c2)nnn3C)CC1` reads 11.9%; that for `O=C1C[C@H]2[C@@H](CCN2C(=O)Cc2cccs2)N1Cc1ccncc1`, 37.1%; that for `CC(c1ccc(F)cc1F)N1CCN(CCN2CCCC2=O)CC1` (stereo not given), 63%.
On to `Cc1cc(C)c(C#N)c(NCCSc2nncn2C)n1`, for which the INHIBITION is 7.45%.
The result for `CCN(C(=O)CCc1ccccc1)C1CC(=O)NC1=O` (stereo not given) reads 9.4%.
The result for `O=C(c1cocn1)N1C[C@@H]2CN(Cc3ccco3)CCO[C@@H]2C1` reads 63%; that for `Cc1nc(CN2CCCN(CCOc3cccc(C#N)c3)CC2)no1`, 20.1%.
`COc1nn(C)c2c1CCCN(S(=O)(=O)c1cccc(C)c1)C2`: the INHIBITION stood at 80.2%.
For `CC(=O)NCC(=O)N1CCC(c2cncc(Oc3cccnc3)n2)CC1` the value was 9.93%; for `CCNC(c1ccc(Cl)cc1)c1cccnc1` (stereo not given), 3.15%; for `Cn1ncc2c(N3CC[C@H](O)C3)nc(-c3ccncc3)nc21`, 19.8%.
For `O=C(Cc1c[nH]c(=O)[nH]c1=O)N1CCC2(CCC(=O)N(C3CC3)C2)CC1` the value was 58.2%; for `Fc1ccc(OC2CCN(Cc3nnc(-c4ccco4)o3)CC2)cc1`, -53.1%; for `CCCc1cc(C(=O)N(Cc2cccnc2)C2CCCCC2)[nH]n1`, -9.87%.
For `CC(C)c1ncc2c(n1)CN(c1ncnc3[nH]ccc13)CC2` the value was 63.4%; for `Cc1ccc(NC(=O)C2CSCN2C(=O)c2ccncc2)c(C)c1` (stereo not given), 16.1%.
For the compound `COCc1cnc2n1CCN(C(=O)c1cc3ccccc3o1)C2C` (stereo not given), the INHIBITION is given as 62%.
Turning to `Cc1nn(CC(=O)N2CCC3(CN(C)C(=O)O3)C2)c(=O)c2ccccc12` (stereo not given), the INHIBITION is listed as 15.4%.
For `CCCNC(=O)c1cc2c(c3ccccc3n2C)n1C(=O)N(C)C` the value was 26.2%; for `COc1cccc(COCC(=O)NC(C)c2nnc3n2CCC3)c1` (stereo not given), -0.613%; for `Cc1ccc2oc(SCC(=O)NC(C)(C)C)nc2n1`, 49.1%.
For `O=C(c1ccc2c(c1)OCO2)N1CCC(Nc2cccnn2)CC1`, the INHIBITION came out at 31.9%.
The result for `CCN(CC)c1nc2ccsc2c(=O)n1CCC(=O)NCc1ccco1` reads 55.7%.
For `COc1cc(-c2cc(C3CCOC3)c(C#N)c(N)n2)ccc1O` (stereo not given) the value was 53%; for `CN(C)c1cnn(CC(=O)N2CCN(Cc3cccs3)CC2)c(=O)c1`, 65.7%.
Take `O=C(O)CC(NC(=O)CCCc1cccs1)c1ccc(F)cc1` (stereo not given): the INHIBITION was 18.4%.
The result for `CSC1(CNC(=O)NC(C)c2ccc(F)c(F)c2)CCOCC1` (stereo not given) reads 65.3%.
For `CCc1nc(C)sc1CN1CCc2[nH]nc(-c3ccc(F)c(F)c3)c2C1` the value was 37.2%; for `CCn1nc(CC(C)C)cc1C(=O)NCC(F)(F)F`, 15.4%.
The result for `O=C(c1cnc(Cc2c(Cl)cccc2Cl)nc1O)N1CCNCC1` reads 43.9%; that for `Fc1ccccc1CC1CCN(Cc2ccccn2)CC1`, 45.2%.
With `CC(C)c1nc(-c2ccc(=O)[nH]n2)n(-c2ccc3c(c2)OCO3)n1`, the INHIBITION was 25.5%.
On to `Cn1ccc(C2CCCCN2C(=O)c2cccc(-n3cccn3)c2)n1` (stereo not given), for which the INHIBITION was determined as 56.1%.
Consider `Cc1cc2ccccc2n1CC(=O)N[C@@H](C)C(=O)O`, for which the INHIBITION turned out to be 4.93%.
The result for `O=C(C1CC1)N1CCCC(c2nc(O)cc(-c3ccncc3)n2)C1` (stereo not given) reads 47.2%.
For `CC(C)NC(=O)N1CCC2(COCc3cnc(N4CCOCC4)nc32)C1` (stereo not given) the value was -18.4%; for `COc1ccc(CCN2C(=O)O[C@@H]3CN(C)C[C@@H]32)cc1`, 51.2%; for `Cn1cccc1C(O)CNS(=O)(=O)c1ccccc1F` (stereo not given), 51%.
As to `CC1CN(C)CCN1Cc1cccc(C(=O)NCc2ccco2)c1` (stereo not given), the INHIBITION came out at -5.9%.
The result for `Cc1ccccc1C(=O)N1CCOC2(CNCCOC2)C1` (stereo not given) reads 55.1%.
The result for `Cc1cccc(N(C)S(=O)(=O)c2cc(C(=O)O)cs2)c1` reads 22.3%; that for `CCOCC1CN(C(=O)c2ccco2)Cc2cnn(CC)c21` (stereo not given), 78.8%; that for `CCOc1ncccc1NC(=O)c1ccc(C)s1`, 23.2%.
The result for `COc1cc(NC2CCCN(c3ncccn3)C2)cc(OC)c1` (stereo not given) reads 23.1%; that for `CCCN(CCC)c1ncc(S(=O)(=O)c2cccc(C)c2)c(N)n1`, 6.29%; that for `Cc1cc(C2CCCN2C(=O)NCc2cccnc2)on1` (stereo not given), 55%.
On to `Cc1cc(-c2nnn(CCNS(C)(=O)=O)n2)ccc1F`, for which the INHIBITION came to 31.8%.
`Cc1ccc(N[C@@H]2CN(Cc3cc(C)on3)C[C@@H]3CCCO[C@@H]32)nn1`: the INHIBITION is -24.1%.
Take `CCCOc1ccc(Cl)cc1CNc1ncnc2oc(C)nc12`: the INHIBITION is on record as 45.4%.
The result for `CC(C)(C)Nc1c(C2CCN(C(=O)C(C)(C)C)CC2)nc2ccccn12` reads 30.3%.
The result for `CNS(=O)(=O)c1ccc(F)c(C(=O)NCc2ccnc(OC)c2)c1` reads 31.2%; that for `O=C(NCCC1CCCCO1)c1cc(COc2cncc(Cl)c2)on1` (stereo not given), 59.3%.
Regarding `CN1CC[C@H](c2ccccc2)[C@@H]2[C@H]1CCCCN2C(=O)c1cnccn1`, the INHIBITION is 57.4%.
For `CN1CCCCC[C@@H]2[C@@H]1[C@H](c1ccccc1)CN2C(=O)c1ccccn1` the value was -37%; for `CN(Cc1cccnc1)Cc1cncc2c1CCN(Cc1ccoc1)C2`, 28.5%.
Regarding `CN(C)C(=O)C1OC2(CCN(C(=O)c3ccco3)CC2)c2ccccc21` (stereo not given), the INHIBITION is reported as 12.7%.
The result for `CC(C)n1ncc2cc(NC(=O)N3CCC(C(N)=O)C3)cnc21` (stereo not given) reads 7.08%.
Regarding `COc1ncccc1CN1C[C@@H]2COC[C@]2(COc2ccccn2)C1`, the INHIBITION was determined as -32%.
On to `CCn1c(CN2CCN(C(=O)C3CCC3)CC2)nc2c(F)cccc21`, for which the INHIBITION was 18.04%.
The result for `CCC(CNC(=O)c1ccc(F)cc1F)N1CCc2ccccc2C1` (stereo not given) reads 64.3%; that for `COCCN1CC[C@@H]2CN(Cc3nccn3C)C[C@@H]2C1`, 28.7%.
For `CNCCNc1ccc(-c2nc(-c3cccc(OC)c3OC)no2)cn1` the value was 25.8%; for `CC(=O)Nc1ccc(CNC(=O)CNCc2nnc(C)o2)cc1`, 45.4%; for `CN(Cc1nnc(C2CC2)n1C)C1CCN(Cc2ccccc2F)C1` (stereo not given), -3.19%.
For `Cc1ccnc(OC[C@]23COC[C@H]2CN(C(=O)c2ncccn2)C3)n1` the value was 18.4%; for `Cc1nc(C)n(C2CCCN(C(=O)Cc3csc(C(C)C)n3)C2)n1` (stereo not given), 26.4%; for `CN(C(=O)c1ccc(Cl)cc1)C1CCN(c2ccccn2)CC1`, 3.73%.
With `COCC1CN(CC2CC2)Cc2ncn(CC3CC3)c21` (stereo not given), the INHIBITION amounted to 13.5%.
For `Cc1cccc(C)c1OCCCN1CCN(CC2CCCO2)CC1` (stereo not given) the value was 67.1%; for `CN1CC[C@@H]2[C@@H]1CCN2Cc1ccc2c(c1)OCO2`, 35.8%; for `CNC(=O)[C@@H]1C[C@H]2CN(Cc3c(C)noc3C)C[C@H]2N1C(C)C`, 83.8%.
The result for `COc1cc(C)c(C(C)NC(=O)NCCCn2cncn2)cc1OC` (stereo not given) reads -19.4%; that for `O=C(NC1CCC1)c1c2c(N3CCCC3)ncnc2n2ccccc12`, 46.2%.
As to `Cc1cc(C(=O)N2C[C@@H]3CC[C@H]2CN(Cc2ccccn2)C3)nc(C)n1`, the INHIBITION is on record as 4.59%.
The result for `O=C(CCc1ccc(F)c(F)c1)N1CCCCC1Cn1cccn1` (stereo not given) reads 21.5%; that for `COc1cc(Cl)ccc1C(=O)NCC(=O)Nc1nccs1`, -176%.
For `CC1(C)CC1(C(=O)N1CC(c2cccnc2)C1)c1ccc(F)cc1` (stereo not given) the value was 21.2%; for `CC(O)CN1CCN(Cc2cccc(C(=O)N3CCCCC3)c2)CC1` (stereo not given), 37.9%.
The result for `Cc1cc2nc(SCC(=O)N3CCCC3)n(-c3ccccc3)c(=O)c2[nH]1` reads 16.6%.
On to `Cc1nnc(NC(=O)NC2CCOc3ccccc32)s1` (stereo not given), for which the INHIBITION is 13.5%.
The result for `CN(C)c1cc(CNC(=O)c2ccc(F)cc2)ccn1` reads -7.35%.
In the case of `O=C(CN1CCOC(Cn2cncn2)C1)NC(C1CC1)C1CC1` (stereo not given), the INHIBITION is recorded as 23.9%.
For `O=C(CC1CN(Cc2ccccc2)CCO1)Nc1ccsc1` (stereo not given) the value was 31.3%; for `O=C(O)CCc1cc2n(n1)CCN(Cc1cnc(N3CCCC3)nc1)C2`, 7.43%; for `CN(C)C(=O)COC1COC2(CCN(c3cnccn3)CC2)C1` (stereo not given), 21.6%.
In the case of `CN(C)CCNC(=O)c1ccc2c(-c3nccs3)noc2c1`, the INHIBITION is -33%.
